The list is not random: actives were taken first. Their share in the collection is about 6.1%.
D1 antagonist: Antagonist of Human D 1 Dopamine Receptor: qHTS | D(1A) dopamine receptor (Homo sapiens), P21728 | HEK293 TREx D1 cells, calcium flux, dopamine EC80; hits give low values | activity change, negative = inhibition, % at 10 µM | actives 3.2% (n = 360,000) | AID 504652, 2011; in the data active = activity change below about -30%; note: % is set by controls: 0 for no effect and ±100 for the full control effect
Target sequence (P21728 whole entry, looked up): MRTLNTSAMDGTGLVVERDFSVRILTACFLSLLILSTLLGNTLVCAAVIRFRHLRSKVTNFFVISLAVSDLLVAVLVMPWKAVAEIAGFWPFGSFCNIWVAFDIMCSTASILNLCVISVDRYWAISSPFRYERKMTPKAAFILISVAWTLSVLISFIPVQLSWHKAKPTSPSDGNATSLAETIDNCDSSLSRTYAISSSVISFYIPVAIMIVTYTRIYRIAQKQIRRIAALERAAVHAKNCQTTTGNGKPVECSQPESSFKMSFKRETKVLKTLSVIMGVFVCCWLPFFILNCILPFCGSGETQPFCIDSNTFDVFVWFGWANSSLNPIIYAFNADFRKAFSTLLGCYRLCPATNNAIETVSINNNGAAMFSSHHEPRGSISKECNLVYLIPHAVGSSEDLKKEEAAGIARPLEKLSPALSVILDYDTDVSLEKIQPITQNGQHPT
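Compound effects on dopamine-evoked calcium signalling were measured in tetracycline-induced HEK293 Trex D1 cells. Dopamine at EC80 followed a 180 s compound pre-read, and fluorescence was tracked kinetically for 180 s more.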
D1 PAM: Potentiators of Human D1 Dopamine Receptor: qHTS. potentiation, % at 10 µM. HEK293 TREx D1 cells, calcium flux, dopamine EC20 potentiation. D(1A) dopamine receptor (Homo sapiens), P21728. actives 0.036% (n = 360,000); in the data active = potentiation above about 30%; note: 0% is about no effect
DRD3 antagonist: qHTS of D3 Dopamine Receptor Antagonist: qHTS. D(3) dopamine receptor (Homo sapiens), P35462. D3R cells, DiscoveRx beta-arrestin luminescence, antagonist mode; hits give low values. max response, negative = inhibition, %. actives 2.5% (n = 360,000); in the data active = max response below about -50%; inconclusive = no clear call, values can overlap the other calls; note: % is set by controls: 0 for no effect and ±100 for the full control effect
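Cells plated overnight at 1500 cells/well, then exposed to library compounds with dopamine controls for 90 minutes at 37 degrees C. DiscoveRx reagent added for 30–60 minutes at room temperature; luminescence read, quantitative HTS format.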
D1 agonist: Allosteric Agonists of the Human D1 Dopamine Receptor: qHTS. D(1A) dopamine receptor (Homo sapiens), P21728. HEK293 T-REx D1 cells, calcium flux, agonist mode. activation, % at 2 µM. actives 1% (n = 360,000). AID 504660, 2011; in the data active = activation above about 30%; note: 0% is about no effect
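Agonism was scored from calcium flux recorded over 180 s (1 read/s) after pintool compound addition, following a 10-cycle baseline. Cells were inducible force-coupled HEK293 TREx D1, plated overnight at 30 C and loaded with no-wash calcium dye.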
D3 ag: qHTS of D3 Dopamine Receptor Agonist: qHTS; D3R DiscoveRx beta-arrestin cells, luminescence, 90 min; max activation, %; actives 0.58% (n = 410,000); in the data active = max activation above about 30%; note: 0% is about no effect
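Cells at 1500/well, incubated overnight, then treated with pinned compounds (dopamine as control) for 90 min at 37 degrees C. DiscoveRx reagent added for 30 - 60 minutes at room temperature; luminescence read.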
* marks the source's active call; other numbers are inactive results; ? = inconclusive; · = not tested or not shown; ! = repeats disagree.

SMILES	D1 antagonist	D1 PAM	DRD3 antagonist	D1 agonist	D3 ag
COC(=O)c1c(-c2ccc(N(C)C)cc2)sc2ccc(OC)cc12	·	·	174.7	·	134.0*
COc1ccc(Cl)cc1N(CC(=O)N1CCN(Cc2ccccc2)CC1)S(C)(=O)=O	-18.4	6.0	-56.6*	0.9	-8.5
CC(C)CCOc1ccc(C(=O)NCC2OCCc3ccccc32)cc1 (centres undefined)	-1.5	-2.9	·	12.3	9.9
S=C(NCc1ccc(Cl)cc1)NC1CCN(Cc2ccccc2)CC1	·	-10.4	-65.9*	22.2	-15.6
COc1ccc([C@H]2/C=C\CN(S(=O)(=O)/C=C/c3ccccc3)[C@@H](C)C(=O)N2Cc2ccc(F)cc2)cc1	·	·	7.3	·	39.9*
Cn1c(=O)[nH]c(=O)c2c1nc(Br)n2Cc1ccccc1Cl	-6.1	0.2	-28.1	2.1	-12.2
O=C(Nc1ccc2c(c1)OCCO2)C(C1CC1)n1c(=O)c(-c2cc3ccccc3[nH]2)nc2ccccc21 (centres undefined)	·	·	-17.4	·	2.8
CN(C)c1ccc(NC(=S)Nc2ccc3c(c2)c(=O)n(C)n3-c2ccc(C(C)(C)C)cc2)cc1	·	·	-54.1*	·	-17.3
O=C(NCCc1c[nH]c2ccccc12)c1cnccn1	-4.7	-2.2	17.3	3.7	11.5
CCn1cc([N+](=O)[O-])c(C(=O)N2CCN(C(=O)c3ccco3)CC2)n1	2.5	-0.6	11.9	3.3	1.3
O=C(NCCc1nc2ccccc2[nH]1)c1cccc(Br)c1	12.6	-1.6	-6.7	-0.9	-9.1
CC1CN(Cc2c(O)ccc3c(=O)c(-c4ccccc4)coc23)CC(C)O1 (centres undefined)	-14.2	1.9	5.1	0.6	10.0
Nc1nc(N)c(N=Nc2ccccc2)c(=O)[nH]1	·	·	-4.7	·	-11.5
CC1OC(CC(=O)O)CC2=C1C(=O)c1c(O)cccc1C2=O (centres undefined)	·	·	-94.0*	·	-23.2
O=C(CCSCc1ccc(Cl)cc1)NCc1ccc(F)cc1Cl	-32.8*	-3.0	·	9.8	10.7
CCCCNC(=O)CSc1nnc(-c2ccc(S(=O)(=O)N3CCCC3)cc2)n1C	-68.5*	-7.3	-17.7	-1.6	0.9
Cn1c(-c2ccccc2F)cc2onc(-c3ccccc3)c2c1=O	9.9	-0.7	-29.7	-1.4	-59.8
NC(=O)c1c(NC(=O)c2ccncc2)sc2c1CCCCCC2	-7.6	-9.3	6.3	36.7*	3.0
O=C(/C=C/c1ccccc1)Nc1cccnc1Oc1ccccc1F	-39.3*	0.3	5.0	9.1	-5.1
CC(=O)c1ccc(NC(=S)NC(=O)Cc2ccc(Cl)cc2)cc1	-0.8	3.0	-12.7	41.2*	7.9
CCN(CC)CCNC(=O)c1ccc2c(=O)n3nc(Nc4ccccc4)sc3nc2c1	-7.4	-0.1	·	2.2	-17.3
Cc1nn(C)c2c1c(-c1ccccc1)cc(=O)n2Cc1ccc(F)cc1	2.2	-6.1	·	19.7	31.3*
O=C(CCOc1ccccc1)N(Cc1cccnc1)c1nc2c(Cl)cccc2s1	·	-1.9	·	8.0	-33.2
CCOc1ccc(NC(=O)Nc2nc(SCC)ns2)cc1	-40.6*	-5.7	29.8	26.6	1.2
Cc1noc(C)c1S(=O)(=O)N(CC(=O)NCCc1ccc(Cl)cc1)c1ccc(C(C)C)cc1	-17.0	-0.8	·	2.7	0.4
SMILES	D1 antagonist	D1 PAM	DRD3 antagonist	D1 agonist	D3 ag
Cc1ccc(Cn2ccsc2=NC(=O)COC(=O)C(C)C)cc1	-48.2*	-0.8	10.5	0.4	-0.2
O=C(/C=C/c1ccc(Cl)cc1Cl)N1CCN(c2ccccc2[N+](=O)[O-])CC1	-8.4	3.6	-15.6	6.5	-14.2
COc1ccccc1/C=C/CN1CCC(n2nccc2NC(=O)CCc2ccccc2)CC1	-11.8	-7.8	?	31.1*	-3.9
COc1ccc(NC(=O)Cn2nc3c(cc2=O)CCCC3)cc1Cl	-3.5	-4.0	·	-0.3	-5.0
Cc1ccc(-c2c(C(=O)N/N=C/c3ccsc3)nnn2-c2nonc2N)cc1	110.8	9.5	-7.9	147.6*	1.4
C/C(=N\NS(=O)(=O)c1ccc(Cl)c([N+](=O)[O-])c1)c1cc2ccccc2o1	-5.8	-2.9	-97.8*	0.6	2.6
COc1ccccc1Nc1c2c(nc3ccc(NC(=O)c4ccccc4F)cc13)CCCC2	-3.9	-4.9	·	0.0	-18.8
COc1ccc(S(=O)(=O)Nc2ccc3c(c2)N(C(C)=O)CCC3)cc1F	-16.3	-0.2	·	8.4	6.9
CCCn1c(N2CCN(C)CC2)nc2c1c(=O)[nH]c(=O)n2C	-30.6*	-10.1	-9.6	1.5	1.6
Cc1c(C(=O)N/N=C/c2cccs2)nnn1-c1nonc1N	-3.7	-2.6	9.2	1.9	36.0*
Cc1c(CN2CCC(n3nccc3NC(=O)C3CCOC3)CC2)[nH]c2ccccc12 (centres undefined)	7.0	-1.6	13.0	2.0	2.2
CN(CCN1CCc2ccccc2C1)Cc1nc(Cc2ccccc2F)no1	2.4	-0.6	-59.4*	0.1	-16.8
CCOC(=O)Nc1nnc(/C=C/c2ccc(OC)cc2)s1	7.9	-7.5	-55.5*	1.8	-12.9
Cc1cccc2nc(CSc3nc4ccc([N+](=O)[O-])cc4[nH]3)cn12	-37.4*	-21.7	0.0	0.3	-10.5
Cc1cccc(-c2noc(CN(C)C(=O)c3ccc4c(c3)OCO4)n2)c1	-5.8	-7.0	14.8	11.6	21.8
CCCCc1nc(Cl)c(CO)n1Cc1ccc(-c2ccccc2-c2nn[nH]n2)cc1	-22.0	-2.4	22.6	3.7	5.9
Clc1ccc(-c2cc(COc3ccccc3)on2)cc1	11.2	5.1	10.2	35.2*	-1.3
CCCN(C(=O)Cc1coc2cc(OC)ccc12)C1CCS(=O)(=O)C1 (centres undefined)	·	·	-51.9*	·	-8.3
O=C(O)c1cc(=O)cc(C(=O)O)[nH]1	5.3	-3.3	-82.2*	1.8	-17.3
COc1ccc(C)cc1NC(=O)CCN1CC(C)OC(C)C1 (centres undefined)	-30.3*	-3.0	13.3	0.7	-9.4
CN(C)S(=O)(=O)c1cccc(NC(=O)CSc2nnnn2-c2ccccc2)c1	-41.3*	-6.0	29.6	15.2	-3.0

Bioassay records deposited in PubChem BioAssay by National Center for Advancing Translational Sciences (NCATS).
